# Assay outcomes as filed in PubChem.
# Sampled rows, rich in hits. Any-hit rate of the full collection: about 8.8%.
# IL-1B inflam inh: qHTS for Inhibitors of Inflammasome Signaling: IL-1-beta AlphaLISA Primary Screen; THP-1 LPS/ATP IL-1B secretion, AlphaLISA, 16 h; stronger effect = lower value; activity change, % at 57.5 µM; hit rate 4.7% among 360,000; in the data active means activity change below about -50%; inconclusive means mostly about -30% to -49%
#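 Secreted IL-1B measured by AlphaLISA bead assay after 16 h compound exposure of THP-1 cells; compounds (final up to 57.5 uM) added 1 h before LPS (250 ng/mL) and ATP (1.25 mM) stimulation; lower signal means less secretion.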
# KB-V1 cytotox: qHTS assay for MDR1-selective chemotherapeutics: Primary screen using the drug-selected MDR subline cells KB-V1; AID 1347076, 2019; Potency, µM (series often up to 46.1 µM), actives largely listed as cytotoxic; hit rate 3.4% among 400,000; KB-V1 MDR cells viability, CellTiter-Glo, 72 h; further: nearly all actives have a fitted effect of over 60% in size
#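 Potencies derive from concentration-effect curves fitted to normalized luminescence (CellTiter-Glo) of KB-V1 cells treated for 72 h at 37 degrees C in phenol-red-free DMEM containing 10% FBS.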
# HT1080 IDH1KD tx: qHTS for induction of synthetic lethality in tumor cells producing 2HG: qHTS for the HT-1080-IDH1KD cell line; AID 686971, 2013; Potency, µM (top dose mostly 46.1 µM), actives largely listed as cytotoxic; HT-1080 IDH1 knockdown viability, ATP luminescence, 48 h; hit rate 2% among 360,000
#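 % activity derives from luminescence (CellTiter-Glo), normalised to DMSO and no-cell wells. HT-1080-IDH1KD cells, 750/well, had 48 h compound exposure at 37 °C.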
# KB-3-1 tox: qHTS assay for MDR1-selective chemotherapeutics: Primary screen using the parental adenocarcinoma cell KB-3-1; KB-3-1 viability, CellTiter-Glo ATP luminescence, 72 h; Potency, µM (highest dose often 46.1 µM), usual class: cytotoxic; hit rate 1.4% among 400,000; further: nearly all actives have a fitted effect of over 60% in size
#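 KB-3-1 cells, DMEM (no phenol red) + 10% FBS; compound by pin transfer, 72 h, 37 °C. Readout: CellTiter-Glo luminescence after 10 min. Data normalized, curve-fitted.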
# HT1080-NT tox: qHTS for induction of synthetic lethality in tumor cells producing 2HG: qHTS for the HT-1080-NT fibrosarcoma cell line. HT-1080-NT fibrosarcoma viability, CellTiter-Glo ATP luminescence, 48 h. Potency, µM (series often up to 46.1 µM), most hits filed as cytotoxic. hit rate 1.6% among 360,000. AID 686970, 2013;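 further: NT is the 2HG producing partner of a matched IDH1 knockdown line; nearly all actives have a fitted effect of over 55% in size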
#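 Viability of the 2HG-overproducing fibrosarcoma line after 48 hours of compound exposure at 37 degrees C was determined by luminescence with CellTiter-Glo, and concentration-effect curves were then fitted and categorized.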
# Hits are given with their value; 0 = inactive; ? = inconclusive; - = no result shown. Unless noted, the call rests on the fitted dose curve; in most records, active means well fitted curve in the direction sought with a large enough effect; inconclusive means small, poorly fitted or top-dose-only effect, or another doubt; inactive means no such curve, though single readings can be large; an effect the other way counts as inactive or inconclusive.
SMILES,IL-1B inflam inh,KB-V1 cytotox,HT1080 IDH1KD tx,KB-3-1 tox,HT1080-NT tox
CC1Cc2ccccc2N1C(=O)CSc1ccccc1 (stereo not given),0,16µM,0,0,0
COc1ccc(C(=O)C2CCCN(Cc3c(F)ccc(F)c3F)C2)c(OC)c1 (stereo not given),-66,?,0,0,0
Cc1ccc(C(=O)COC(=O)CCC(=O)Nc2ccc(Oc3ccccc3)cc2)cc1,-,?,-,0,-
COc1cccc(/C=C/C(=O)c2ccc3c(c2)OCO3)c1OC,0,23µM,?,?,0
Cc1cccc(NC(=S)N(CCCN2CCOCC2)Cc2cn(C)c3ccccc23)c1,0,0,0,?,0
COc1ccccc1CNC(=O)c1cc2c(C)nn(Cc3ccc(F)cc3)c2s1,-52,0,0,0,0
Cc1ccc(/C=C2/C(=O)ON=C2c2ccccc2)o1,0,?,0,0,0
CCOC(=O)c1[nH]c(C)c(C(=O)NCCc2ccc(OC)cc2)c1C,0,14.6µM,0,0,0
OC(CNCc1cccnc1)COc1ccc2ccccc2c1 (stereo not given),0,?,0,0,0
CCOC(=O)C1=C(O)C(=O)NC(c2ccccc2)=C(OC2CCCCC2)C1,0,15µM,0,?,0
Cc1c(CCC(=O)NCCCCCC(=O)O)c(=O)oc2cc3occ(-c4ccccc4)c3cc12,0,0,0,0,0
CCOC(=O)Cn1nnnc1CN(Cc1ccccc1)Cc1cc2cc(CC)ccc2[nH]c1=O,-91.4,0,0,0,0
O=C1CSC(=S)N1Nc1ccccc1,0,0,5.8µM,0,?
Cc1cccc(OCCCC(=O)Nc2nc3ccccc3[nH]2)c1,0,21µM,0,?,0
Cc1sc2ncnc(N3CCC(C(=O)NNC(=O)COc4ccc(Cl)cc4)CC3)c2c1C,0,0,0,0,0
O=S(=O)(c1ccc(Cl)c(F)c1)N1CCC(c2nc(-c3ccncc3)no2)CC1,0,21µM,0,0,?
O=C(CNC(=S)N(Cc1ccccc1)Cc1ccccc1F)NCCc1ccc(Cl)cc1,-,?,16.4µM,0,16.4µM
COc1ccccc1CNC(=O)c1cc(C2CC2)nc2c1cnn2C(C)C,0,2.91µM,0,0,0
O=C(Nc1ccc(F)cc1)C(NC1CCCCC1)c1ccccc1 (stereo not given),0,?,0,0,0
CC(=O)Nc1ccc(CNc2nc3cc(-c4ccsc4)sc3c(=O)n2C)cc1,0,23µM,0,?,0
Cc1ccc(NC(=O)N2CCN(C)c3ncccc32)cc1C,-,0,-,0,-
O=C(c1ccccc1)C1CC1c1ccccc1 (stereo not given),0,0,0,?,0
CC(C)(C)c1ccc(OCCOCCn2c(-c3ccc(Cl)cc3)nc3ccccc3c2=O)cc1,-,0,-,0,-
COC(=O)CNC(=O)c1sc2ncn(CC(=O)Nc3ccc(C)c(Cl)c3)c(=O)c2c1C,-81,0,0,0,0
CCOC(=O)c1nnn(C(CC)C(=O)Nc2c(C)cccc2C)c1C(=O)OCC (stereo not given),-,?,-,0,-
SMILES,IL-1B inflam inh,KB-V1 cytotox,HT1080 IDH1KD tx,KB-3-1 tox,HT1080-NT tox
CN(CC/C=C1/c2ccccc2CSc2ccccc21)CCCO,-58,23µM,0,0,0
COc1cc(/C=N/Nc2nc3ccccc3s2)cc([N+](=O)[O-])c1O,0,0,0,0,0
CCN1C(=O)C(O)(C2COC(C)(C)CC2=O)c2ccccc21 (stereo not given),0,0,0,0,0
COc1ccc(N2CCN(C(=O)c3oc4ccccc4c3NC(=O)Cc3cccc(OC)c3)CC2)cc1,0,?,0,0,0
COc1nc(Nc2ccccc2)nc(OC)n1,0,8.2µM,0,?,0
Cn1cc(S(=O)(=O)N2CCCCC2)cc1C(=O)N1CCN(c2ccc(F)cc2)CC1,-,0,-,0,-
COc1cc(NC(=O)COc2ccc(-n3ccnc3)cc2)cc(OC)c1,-106,?,0,?,0
CCOc1ccc(C(C(=O)Nc2ccc(F)cc2)N(C(=O)Cn2nnc3ccccc32)C2CC2)cc1 (stereo not given),0,23µM,0,0,0
CC(C)(C)c1ccccc1OCCCCCn1ccnc1,-98,?,?,0,?
CCN(CC)CCCNC(=O)CNC(=O)c1nn(-c2ccc(OC)cc2OC)c(=O)c2ccccc12,0,?,0,0,0
O=C(NCC1CCCN(Cc2ccc3nonc3c2)C1)c1cccc(C(F)(F)F)c1 (stereo not given),-59,0,0,0,0
Clc1ccc(Cn2c(-c3cccnc3Cl)nc3ccccc32)c(Cl)c1,0,23µM,?,?,?
COc1ccc(Nc2nc(-c3cccs3)nc3ccccc23)cc1S(=O)(=O)N1CCOCC1,-66,?,?,?,16µM
O=C(NCCCN1CCOCC1)c1cccc(S(=O)(=O)N2CCc3ccccc32)c1,0,0,0,0,0
COc1cc(/C=C/C(=O)OCC(=O)N2c3ccccc3NC(=O)C2(C)C)cc(OC)c1OC,-65,?,?,?,?
COc1ccc(N=Nc2c(C)n[nH]c2C)cc1,0,?,0,?,0
CC(C)C[C@@H](CN1CCCC1CN1C(=S)NC[C@@H]1Cc1ccccc1)N1C[C@H](Cc2ccccc2)N(CC2CCCCC2)C1=S (stereo not given in full),0,?,0,0,0
CCCCCCCCN(CCCCCCCC)c1ccc(/C=C/c2ccnc3ccccc23)cc1,-,0,-,?,-
CC(=O)Nc1cc[n+](CC(=O)c2cccc([N+](=O)[O-])c2)cc1,0,0,0,0,0
CCCc1cc(NCCCn2ccnc2)n2nc(C)c(-c3ccccc3)c2n1,-,?,13µM,0,?
NC(Cc1ccc(C(F)(F)F)cc1)c1csc(Nc2cc(Oc3ccccc3)ncn2)n1 (stereo not given),-88.9,?,?,?,?
Cc1nc2nc(-c3ccccc3)cn2nc1C,0,20.6µM,0,0,0
Oc1ccc(Cc2ccccc2)c2cccnc12,0,0,?,23µM,?
O=C(Nc1ccc(Cl)cc1)C1CCN(c2nc3ccccc3nc2C(F)(F)F)CC1,-,?,-,0,-
Cc1cc(C)c(NC(=O)CSc2nncn3c2cc2oc(C)cc23)c(C)c1,-,0,-,0,-
CN1CCc2c(sc(NC(=O)c3ccc(S(=O)(=O)N4CCCC4)cc3)c2C(N)=O)C1,0,0,0,0,0
COc1cccc(OC)c1OCCN1CCN(C(c2ccccc2)c2ccccc2)CC1,-52.7,0,0,0,0
